PubChem BioAssay (NCI)
About 79,000 compounds went through this panel and 15% of them were active in at least one assay; those are over-represented in the sample as a whole. Calls of active or inactive are those of the source. No stated cut-off is given here; in the data, active means growth inhibition above about 70%; inactive means the rest.

Tests used:
[1] = NCI Yeast Anticancer Drug Screen. Data for the rad50 strain (AID 155);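 further: 0% = growth of vehicle-only cultures of the same strain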; details: S. cerevisiae rad50 strain growth inhibition; at 50.0 µM; hits give high values
Outline: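 Growth of the mutant yeast was measured after compound exposure and referenced to vehicle-treated cultures.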

[2] = NCI Yeast Anticancer Drug Screen. Data for the mec2-1 strain (AID 157); details: S. cerevisiae mec2-1 strain, at 50.0 µM, hits give high values
Outline: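 Vehicle-treated cultures served as reference for growth inhibition of compound-exposed mec2-1 yeast.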

[3] = NCI Yeast Anticancer Drug Screen. Data for the sgs1 mgt1 strain (AID 161);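 further: 0% = growth of cultures given vehicle only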; details: S. cerevisiae sgs1 mgt1 strain, at 50.0 µM, hits give high values
Outline: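 Inhibition of yeast growth, normalised to vehicle-treated controls, is reported for a strain bearing genetic alterations in DNA damage repair.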

[4] = NCI Yeast Anticancer Drug Screen. Data for the cln2 rad14 strain (AID 165);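 further: 0% = growth equal to vehicle treated cultures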; details: S. cerevisiae cln2 rad14 strain, at 50.0 µM, hits give high values
Outline: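 Each compound was tested on cln2 rad14 yeast. Inhibition of growth was calculated against vehicle-exposed controls.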

[5] = NCI Yeast Anticancer Drug Screen. Data for the bub3 strain (AID 167); details: S. cerevisiae bub3 mutant strain, at 50.0 µM, hits give high values
Outline: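 Whole-cell yeast assay. The mutant strain was incubated with compounds, and growth inhibition was determined by comparison with vehicle-treated cells.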

[6] = NCI Yeast Anticancer Drug Screen. Data for the mlh1 rad18 strain (AID 175); details: S. cerevisiae mlh1 rad18 strain growth inhibition; at 50.0 µM; hits give high values
Outline: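 Vehicle-treated cultures served as the reference for growth inhibition in a yeast strain carrying DNA damage repair alterations exposed to each compound.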

Measured: growth inhibition

CC(=O)N(CN1C(=O)CCC1C(=O)O)c1cccc(O)c1 (stereo unspecified)
inactive: [1] 8.45% | [2] 9% | [3] -10.2% | [4] -5.7% | [5] -12.7% | [6] -66.7%

CC(C)c1cccc(C(C)C)c1NC(=O)Nc1cccc(C(F)(F)F)c1
inactive: [1] -5.4% | [2] -11.1% | [3] 1.45% | [4] 8.3% | [5] 10.2% | [6] 3.85%

CC(C)(C)C(=O)OCn1cc2c(=O)[nH]cnc2n1
inactive: [1] 11.9% | [2] 8.1% | [3] 28.6% | [4] -3.75% | [5] -8.7% | [6] 9.15%

C1CCC(N(CCN(C2CCCCC2)C2CCCCC2)C2CCCCC2)CC1
inactive: [1] -38.5% | [2] -32.8% | [3] -26.7% | [4] 15.3% | [5] 5.6% | [6] -11.9%

[O-][N+](O)=C1c2ccccc2-c2ccccc21
inactive: [1] 7.4% | [2] 2.95% | [3] 0.65% | [4] -21.4% | [5] 3.75% | [6] 11.1%

Cc1ccc(NC(=O)c2cc3c(cc2Cl)Sc2nccn2S3(=O)=O)cc1
inactive: [1] 21.7% | [2] 11.3% | [3] 12.7% | [4] -25.9% | [5] 11.4% | [6] 39.1%

O=C(C(=O)c1cccs1)c1cccs1
inactive: [1] 3.1% | [2] 9.05% | [3] 34.4% | [4] 6.15% | [5] -17.5% | [6] 22.5%

CC(COc1ccccc1)OC=O (stereo unspecified)
inactive: [1] 10.6% | [2] -2.65% | [3] 8.2% | [4] -24.4% | [5] -13.8% | [6] 8.65%

CC(=O)N1C(Nc2ccccc2)CCN1c1ccccc1 (stereo unspecified)
inactive: [1] -24.2% | [2] -31.5% | [3] -14.1% | [4] 10.9% | [5] 2.05% | [6] -8.35%

O=C(O)Cc1ccc(N2N=C(c3ccccc3)CC2=O)cc1
inactive: [1] 5.3% | [2] -5.05% | [3] -13.6% | [4] 35% | [5] 22.4% | [6] -9.3%

Cc1c(C)c2ccc(OCC(O)COC(C)C)c(C)c2oc1=O (stereo unspecified)
inactive: [1] -10.7% | [2] -5.5% | [3] -2.15% | [4] -5.95% | [5] -1.95% | [6] -29.6%

CCCCCCCC(=O)Nc1ccc(-n2c(=O)cc(C)n2C)cc1
inactive: [1] 15.7% | [2] -1.25% | [3] 12.2% | [4] -32% | [5] -7.7% | [6] 14.1%

OCn1c2ccccc2c2ccccc21
inactive: [1] 19.8% | [2] 0.55% | [3] 33.7% | [4] 20.8% | [5] 35.9% | [6] 19.8%

Nc1nc(Cl)cc(NCCCNc2cc(Cl)nc(N)n2)n1
inactive: [1] -1.55% | [2] 6.55% | [3] 13.3% | [4] 1.15% | [5] 3.65% | [6] 4.35%

N#CC12CCC(CC1)CC2Cl (stereo unspecified)
inactive: [1] -15.7% | [2] 8.45% | [3] 0.95% | [4] 4.4% | [5] 1.5% | [6] -12.7%

CCOc1c(Cc2ccccc2)c(=O)n2c3ccccc3n3c(=O)n(C)c(=O)c1c23
inactive: [1] -5.8% | [2] -22.4% | [3] -54.2% | [4] 11.8% | [5] -12.8% | [6] -25%

CCC(CC)c1nc2c([nH]1)c(=O)n(C)c(=O)n2C
inactive: [1] -34% | [2] 8.1% | [3] 5.3% | [4] -32.5% | [5] -7.2% | [6] -10.3%

CC(=O)N/N=C/c1ccc([N+](=O)[O-])s1
inactive: [1] 13.3% | [2] 15.1% | [3] 33.3% | [4] -11.8% | [5] 3.55% | [6] 45.5%

Nc1ccccc1/C=C(\C(=O)O)c1ccccc1
inactive: [1] -19.9% | [2] -4.45% | [3] 14.8% | [4] 12.4% | [5] -0.6% | [6] 11.4%

COc1cccc(C2c3cc4c(cc3OC(N3CCCC3)C2C)OCO4)c1O (stereo unspecified)
inactive: [1] 13.6% | [2] -18.6% | [3] 3.3% | [4] -19.8% | [5] 12.3% | [6] -11.1%

NC(=O)N/N=C/c1c(Cl)cccc1Cl
inactive: [1] 15.9% | [2] 17.2% | [3] 1.4% | [4] -10.7% | [5] -27.6% | [6] 31.5%

CC(=O)c1ccc(N2C(=O)C/C(=C/c3ccccc3O)C2=O)cc1
inactive: [1] 16.1% | [2] 0.05% | [3] 9.3% | [4] -20.9% | [5] 5.2% | [6] 16.6%

O=C1Oc2ccccc2CC1C(=O)c1ccc(Cl)cc1 (stereo unspecified)
inactive: [1] -7.75% | [2] -0.25% | [3] 8.95% | [4] -61.1% | [5] -21.4% | [6] 7.75%

O=C(CCC1CCCC1)Oc1ccccc1C(=O)O
inactive: [1] -1.9% | [2] -9.65% | [3] 7.1% | [4] -42.7% | [5] 9.5% | [6] 3.4%

C/C(=N\NS(=O)(=O)c1ccccc1)c1ccc(Cl)c(Cl)c1
inactive: [1] -19.3% | [2] -10% | [3] -18.9% | [4] 2.25% | [5] 10.5% | [6] -38.5%

Cc1cc(C)c(NS(=O)c2cccc(C(F)(F)F)c2)c(C)c1 (stereo unspecified)
inactive: [1] -47.1% | [2] -26.5% | [3] -61% | [4] -9.75% | [5] -31.4% | [6] -43%

O=C(CC1=NC2NN(c3ccccc3)C(=O)C2=C1CC(=O)C(c1ccccc1)c1ccccc1)C(c1ccccc1)c1ccccc1 (stereo unspecified)
inactive: [1] 51.9% | [2] 17.9% | [3] 27.8% | [4] 32% | [5] 10.8% | [6] 48.5%

CC(=O)NCCC(=O)NCCSC(C)=O
inactive: [1] -15% | [2] -12% | [3] 18.9% | [4] 6.15% | [5] -3.35% | [6] 9.25%

CCOC(OCC)c1ccccc1C
inactive: [1] 27.9% | [2] 9.3% | [3] 8.25% | [4] -36.5% | [5] 15.2% | [6] 20.4%

O=c1[nH]nc(-c2ccc(Cl)cc2)c2cc(Cl)c(Cl)cc12
inactive: [1] -6.45% | [2] -11.3% | [3] -10.7% | [4] -57.9% | [5] -5.2% | [6] -20.7%

C=C1C(=O)O[C@H]2[C@@H](O)[C@H](C)CCC[C@]3(C)O[C@H]3CC[C@@]3(C)O[C@@H]3C[C@@H]12
active: [3] 70.5%
inactive: [1] 19.4% | [2] 37.2% | [4] 41.8% | [5] 61.1% | [6] 58.2%

CC(C)CCC[C@@H](C)[C@H]1CC[C@H]2[C@@H]3CC=C4C[C@@H](Cl)CC[C@]4(C)[C@H]3CC[C@]12C
inactive: [1] -3.75% | [2] -13.8% | [3] -20% | [4] -2.8% | [5] -8.9% | [6] -0.35%

CCC12C=CCN(CCc3c([nH]c4ccccc34)/C=C\1)C2 (stereo unspecified)
inactive: [1] -8.95% | [2] -8.75% | [3] -7.25% | [4] -1.6% | [5] 6.55% | [6] -15.8%

CCN(CC)C1=CC(=O)C(N(CC)CC)=CC1=O
inactive: [1] 1.25% | [2] 0.15% | [3] -7% | [4] -4.5% | [5] 13.1% | [6] 2.35%

COC(=O)CCc1ccc(CCC(=O)OC)cc1
inactive: [1] -14.8% | [2] -37.1% | [3] -1.5% | [4] 4.2% | [5] -11.2% | [6] 9.7%

Cc1cc(N(CCCCl)CCCCl)ccc1C=Nc1cc(Br)c(O)c(Br)c1
active: [1] 81% | [3] 93.5% | [5] 76.3% | [6] 84.9%
inactive: [2] 52.4% | [4] 52.5%

COC(C)(C)C/C=C/C(C)=C/C=C/C(C)=C\C=C\C(C)=C\C=C\C=C(C)\C=C\C=C(C)\C=C\C=C(C)\C=C\CC(C)(C)OC
inactive: [1] -10.8% | [2] -1.65% | [3] -26.9% | [4] 2.25% | [5] -12.2% | [6] -12.1%

CN(C)CCCNC=O
inactive: [1] -30.2% | [2] -10.9% | [3] -26.2% | [4] -11.2% | [5] -0.45% | [6] 23.6%

O=C(Nc1cc2[nH]c(=O)c3ccccc3c2cc1[N+](=O)[O-])C(F)(F)F
inactive: [1] 40% | [2] -5.85% | [3] 10.8% | [4] 0.9% | [5] -12.4% | [6] 0.25%

Cc1nc(N)[nH]c(=O)c1N
inactive: [1] 13.9% | [2] 3.4% | [3] 8.25% | [4] 11.8% | [5] -7.8% | [6] 8.6%

CCC(NC(C)c1ccccc1)C(O)c1ccc(OCc2ccccc2)c(OCc2ccccc2)c1 (stereo unspecified)
active: [1] 88.6% | [2] 91.5% | [3] 92.3% | [4] 91.3% | [5] 91.5% | [6] 87.7%
